Among the data in PubChem BioAssay are composite z-score and z-score values, retold here.

A short description of experiment [1]: small molecules captured by biotinylated probe aFSTL3 – biochemical, small-molecule microarray, fluorescence 635/667, stem cell growth factor project, primary screen (AID 1064).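 Note: measures binding of the biotinylated anti-FSTL3 antibody to printed compounds.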 Particulars: higher = more signal.
Experiment [2] in a line: binders from COS7 lysate, DM2A8 probe, primary screen, torsin A project, cell lysate, small-molecule microarray, fluorescence 635/667 (AID 1065). Particulars: higher = more signal, COS7 lysate expressing mutant human TOR1A.
A short description of experiment [3]: small molecules captured by biotinylated probe aFGF2 – biochemical, small-molecule microarray, fluorescence 635/667, stem cell growth factor project, primary screen (AID 1067).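 Note: measures binding of biotinylated aFGF2 protein to printed compounds on slides; z-score merges feature fluorescence and signal-to-noise across triplicate slides.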 Particulars: higher = more signal.
A short description of experiment [4]: small molecules captured by biotinylated probe aFGF10 – biochemical, small-molecule microarray, fluorescence 635/667, stem cell growth factor project, primary screen (AID 1071).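 Note: score merges 667 nm spot intensity and signal to noise from triplicate slides.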 Particulars: higher = more signal.
Experiment [5] concerns the target Neurogenic locus notch homolog protein 2 (Homo sapiens) (UniProt Q04721). Description: small molecules binding Notch2 protein – biochemical, small-molecule microarray, 635 nm fluorescence, stem cell growth factors, primary screen (AID 1073). Particulars: higher = more signal.
For experiment [6], the target named is Pro-neuregulin-1, membrane-bound isoform (Homo sapiens) (UniProt Q02297). In words: small molecules binding neuregulin-1 protein – biochemical, small-molecule microarray, fluorescence 635/667, psychiatric disease protein project, primary screen (AID 1075).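 Note: score combines 667 nm spot fluorescence with signal to noise.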 Particulars: NRG1 binding, 635 nm fluorescence, higher = more signal.
For experiment [7], the system named is Neuregulin-1 EGF-like domain. In words: small molecules binding NRG1 EGF domain – biochemical, small-molecule microarray, 635 nm fluorescence, primary screen (AID 1081).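 Note: binding of the protein to compounds printed on small-molecule microarray slides.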 Particulars: higher = more signal.
Experiment [8] is described as follows: FRG1 expression reporter modulators in myotubes – cell-based, C2C12 myotubes, firefly/Renilla luciferase, luminescence, FRG1 inhibition for FSHD, primary screen (AID 1084). Particulars: FRG1 promoter luciferase, higher = more signal, called active from +8 up or from −8 down.
A short description of experiment [9]: small molecules captured by biotinylated probe aFST – biochemical, small-molecule microarray, fluorescence 635/667, stem cell growth factor project, primary screen (AID 1086).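 Note: score merges 667 nm fluorescence with signal-to-noise of each printed compound spot.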 Particulars: higher = more signal.
The nature of experiment [10]: binders of probe aHhip on microarray, primary screen, stem cell growth factor project, biochemical, small-molecule microarray, fluorescence 635/667 (AID 1087).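 Note: score merges spot fluorescence at 667nm with spot signal to noise ratio.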 Particulars: higher = more signal.
Experiment [11] relates to PRMT1 (protein arginine N-methyltransferase 1). Description: small molecules binding arginine methyltransferase PRMT1 – biochemical, small-molecule microarray, 635 nm fluorescence, primary screen (AID 1088).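 Note: binding of Prmt1 protein to compounds spotted on small-molecule microarray slides.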 Particulars: higher = more signal.
Experiment [12] can be described thus: growth effects on S. cerevisiae YJM789 – YJM789 clinical isolate, OD600, 24 h, basal, primary screen (AID 1089).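 Note: growth of clinical yeast isolate S. cerevisiae YJM 789 seeded 1000 cells per well; test concentration not given here.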 Particulars: higher = more signal, called active from +8 up or from −8 down.
Experiment [13] is described as follows: S. pombe growth modifiers, basal conditions – strain 972, OD600, 24 h, no modulator, primary screen (AID 1090).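 Note: basal condition with compound alone and no growth modifier present; test concentration not given here.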 Particulars: S. pombe 972 growth, higher = more signal, called active from +8 up or from −8 down.
The nature of experiment [14]: budding yeast growth modifiers under rapamycin – strain BY4716, OD600, 96 h, primary screen (AID 1091). Note: test concentration not given here. Particulars: S. cerevisiae BY4716 + rapamycin, higher = more signal, called active from +8 up or from −8 down.
Experiment [15] concerns the target Torsin-1A-interacting protein 2 (Homo sapiens) (UniProt Q8NFQ8). In words: small molecules binding lysate-expressed LULL1 – cell lysate, human LULL1 lysate, 635/667 nm fluorescence, primary screen (AID 1092).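 Note: probe is lysate of COS7 cells overexpressing human LULL1; score merges per-feature 667 nm fluorescence with signal-to-noise.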 Particulars: small-molecule microarray, hLULL1 lysate binding, 635 nm fluorescence; higher = more signal.
A short description of experiment [16]: optical density change of DRC41 E. coli – strain DRC41, OD650, 24 h, E. coli filamentation project, primary screen (AID 1093).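 Note: MC1000 strain lacking acrAB efflux and sulA so SOS filamentation is blocked; test concentration not given here.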 Particulars: E. coli DRC41 growth, higher = more signal, called active from +8 up or from −8 down.
Experiment [17] can be described thus: probe aLefty2 binding to arrayed compounds – biochemical, biotinylated probe, 635/667 nm fluorescence, primary screen (AID 1094).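 Note: score merges spot fluorescence near 667 nm with spot signal-to-noise ratio.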 Particulars: small-molecule microarray, higher = more signal.
Experiment [18] concerns Noggin (protein binding on small-molecule microarray). In words: small molecules binding Noggin protein – biochemical, 635/667 nm fluorescence, primary screen (AID 1095).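 Note: score merges 667 nm feature fluorescence with signal to noise over triplicate slides.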 Particulars: 635 nm fluorescence, higher = more signal.
The target of experiment [19] is Neurogenic locus notch homolog protein 3 (Homo sapiens) (UniProt Q9UM47). In words: small molecules binding NOTCH3 protein – biochemical, 635/667 nm fluorescence, primary screen (AID 1096). Particulars: small-molecule microarray, 635 nm fluorescence, higher = more signal.
The nature of experiment [20]: probe aEGFR binding to arrayed compounds – biochemical, biotinylated probe, 635/667 nm fluorescence, primary screen (AID 1097).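 Note: probe is a biotinylated anti-EGFR antibody binding compounds printed on slides; score combines fluorescence near 667 nm and signal to noise of each spot.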 Particulars: small-molecule microarray, higher = more signal.

Structures are written as SMILES. The source made the active and inactive calls.

Chain of Neurogenic locus notch homolog protein 3 (Homo sapiens) (Q9UM47 whole entry, looked up): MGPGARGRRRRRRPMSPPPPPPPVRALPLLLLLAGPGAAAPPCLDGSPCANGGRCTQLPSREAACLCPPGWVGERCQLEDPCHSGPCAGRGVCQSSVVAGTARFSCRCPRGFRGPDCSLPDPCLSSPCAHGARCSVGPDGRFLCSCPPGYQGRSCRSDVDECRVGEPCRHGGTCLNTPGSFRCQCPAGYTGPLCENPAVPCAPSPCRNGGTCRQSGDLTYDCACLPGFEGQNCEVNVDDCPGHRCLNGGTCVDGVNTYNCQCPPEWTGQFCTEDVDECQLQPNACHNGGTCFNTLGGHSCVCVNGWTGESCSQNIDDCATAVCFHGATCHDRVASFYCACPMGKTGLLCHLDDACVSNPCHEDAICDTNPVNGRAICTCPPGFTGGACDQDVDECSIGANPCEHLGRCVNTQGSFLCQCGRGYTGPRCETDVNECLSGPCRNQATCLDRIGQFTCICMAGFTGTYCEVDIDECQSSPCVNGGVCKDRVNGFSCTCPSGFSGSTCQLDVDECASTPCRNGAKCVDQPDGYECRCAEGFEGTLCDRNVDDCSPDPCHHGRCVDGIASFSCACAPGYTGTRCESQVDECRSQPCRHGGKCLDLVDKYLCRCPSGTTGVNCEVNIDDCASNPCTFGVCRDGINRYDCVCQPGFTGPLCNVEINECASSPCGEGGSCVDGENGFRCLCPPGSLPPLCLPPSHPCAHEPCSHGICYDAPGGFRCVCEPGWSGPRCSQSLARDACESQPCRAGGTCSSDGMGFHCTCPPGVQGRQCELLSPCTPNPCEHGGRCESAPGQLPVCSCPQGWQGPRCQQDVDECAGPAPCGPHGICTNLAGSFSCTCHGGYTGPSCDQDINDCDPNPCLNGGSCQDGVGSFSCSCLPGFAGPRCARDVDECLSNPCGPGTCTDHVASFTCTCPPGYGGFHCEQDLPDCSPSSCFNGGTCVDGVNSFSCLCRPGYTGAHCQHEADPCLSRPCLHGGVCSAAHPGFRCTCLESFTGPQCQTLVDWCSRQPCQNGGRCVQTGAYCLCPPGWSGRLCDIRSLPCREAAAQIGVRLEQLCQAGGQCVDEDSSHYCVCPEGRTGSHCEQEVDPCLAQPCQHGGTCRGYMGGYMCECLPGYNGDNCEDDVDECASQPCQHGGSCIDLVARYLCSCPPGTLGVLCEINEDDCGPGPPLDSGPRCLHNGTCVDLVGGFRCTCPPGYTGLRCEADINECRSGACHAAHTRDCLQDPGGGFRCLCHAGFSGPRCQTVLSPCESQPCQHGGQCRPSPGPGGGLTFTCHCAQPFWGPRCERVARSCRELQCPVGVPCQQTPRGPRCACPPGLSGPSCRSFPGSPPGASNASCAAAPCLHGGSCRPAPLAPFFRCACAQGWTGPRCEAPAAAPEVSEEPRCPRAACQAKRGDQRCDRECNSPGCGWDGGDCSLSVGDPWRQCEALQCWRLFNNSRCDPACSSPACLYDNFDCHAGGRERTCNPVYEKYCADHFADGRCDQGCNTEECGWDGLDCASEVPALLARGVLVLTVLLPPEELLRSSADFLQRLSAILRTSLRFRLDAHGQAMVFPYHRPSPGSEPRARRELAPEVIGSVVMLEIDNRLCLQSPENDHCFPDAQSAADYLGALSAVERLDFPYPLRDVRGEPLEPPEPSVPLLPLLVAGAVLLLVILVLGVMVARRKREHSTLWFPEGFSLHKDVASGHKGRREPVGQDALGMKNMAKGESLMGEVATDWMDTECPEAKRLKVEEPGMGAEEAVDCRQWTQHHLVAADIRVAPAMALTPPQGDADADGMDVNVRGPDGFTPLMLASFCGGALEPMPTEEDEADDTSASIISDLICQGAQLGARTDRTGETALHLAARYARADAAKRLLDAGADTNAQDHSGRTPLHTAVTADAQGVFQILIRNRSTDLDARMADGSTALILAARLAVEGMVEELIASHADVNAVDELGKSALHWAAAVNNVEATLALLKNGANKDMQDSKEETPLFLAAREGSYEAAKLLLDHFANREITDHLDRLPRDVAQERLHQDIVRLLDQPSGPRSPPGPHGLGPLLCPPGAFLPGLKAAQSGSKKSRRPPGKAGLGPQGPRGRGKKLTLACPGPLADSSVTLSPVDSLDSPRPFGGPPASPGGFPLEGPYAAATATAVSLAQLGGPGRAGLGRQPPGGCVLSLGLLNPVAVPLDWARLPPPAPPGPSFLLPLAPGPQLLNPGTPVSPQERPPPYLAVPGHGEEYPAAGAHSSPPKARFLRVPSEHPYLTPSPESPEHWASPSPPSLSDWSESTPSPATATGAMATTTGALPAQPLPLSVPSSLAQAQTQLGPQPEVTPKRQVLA
Chain of Pro-neuregulin-1, membrane-bound isoform (Homo sapiens) (Q02297 whole entry, looked up, the tested form may be a part, canonical isoform): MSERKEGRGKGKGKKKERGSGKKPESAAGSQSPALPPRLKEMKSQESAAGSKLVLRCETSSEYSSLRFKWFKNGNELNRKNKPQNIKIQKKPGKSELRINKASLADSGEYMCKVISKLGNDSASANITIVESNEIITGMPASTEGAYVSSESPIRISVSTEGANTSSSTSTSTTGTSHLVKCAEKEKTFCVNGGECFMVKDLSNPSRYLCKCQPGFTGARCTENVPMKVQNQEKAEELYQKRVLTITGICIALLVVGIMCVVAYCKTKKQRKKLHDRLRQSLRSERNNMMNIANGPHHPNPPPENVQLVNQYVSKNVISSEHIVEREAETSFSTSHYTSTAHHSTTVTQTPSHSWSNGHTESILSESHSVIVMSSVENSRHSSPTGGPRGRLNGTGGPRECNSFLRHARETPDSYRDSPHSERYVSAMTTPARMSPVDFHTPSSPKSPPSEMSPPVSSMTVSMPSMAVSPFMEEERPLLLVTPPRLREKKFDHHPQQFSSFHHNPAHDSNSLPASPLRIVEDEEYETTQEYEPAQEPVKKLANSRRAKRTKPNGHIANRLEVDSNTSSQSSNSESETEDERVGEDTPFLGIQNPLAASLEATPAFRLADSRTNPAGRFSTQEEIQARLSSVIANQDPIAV
Chain of Torsin-1A-interacting protein 2 (Homo sapiens) (Q8NFQ8 whole entry, looked up): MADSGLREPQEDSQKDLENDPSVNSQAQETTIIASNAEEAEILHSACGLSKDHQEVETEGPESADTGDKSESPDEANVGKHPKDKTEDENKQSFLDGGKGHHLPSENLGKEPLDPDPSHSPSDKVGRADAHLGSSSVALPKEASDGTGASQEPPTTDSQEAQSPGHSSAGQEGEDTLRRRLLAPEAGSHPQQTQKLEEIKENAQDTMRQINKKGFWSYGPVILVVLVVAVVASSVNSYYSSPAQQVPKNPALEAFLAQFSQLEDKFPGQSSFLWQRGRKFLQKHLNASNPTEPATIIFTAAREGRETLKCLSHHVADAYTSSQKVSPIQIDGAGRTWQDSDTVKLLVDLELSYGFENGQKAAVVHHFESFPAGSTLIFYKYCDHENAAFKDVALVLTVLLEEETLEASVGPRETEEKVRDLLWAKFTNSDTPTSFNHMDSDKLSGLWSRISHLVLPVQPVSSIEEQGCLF

With `C=C[C@H](C)[C@@H](OC(=O)Nc1ccc(OC)cc1)c1ccc(O)c2ccccc12`, the composite z-score in experiment [1] is 0.358; in experiment [2] it was 0.357; in experiment [3], -0.142; in experiment [4], -0.225; in experiment [5] it was -1.53; in [6] it was 0.3. Besides, the composite z-score was 1.27 in experiment [7]; -0.344 in [9]; -0.37 in [10]; 0.0444 in experiment [11]; 1.63 in experiment [15]; -0.266 in [17]. The figures for the composite z-score in experiment [18], in experiment [19] and in experiment [20] were 0.823, 0.0291 and -0.275, respectively. The z-score in experiment [8] was 4.09 (inactive); in [12], -24.6 (active); in [13], -20.8 (active); in experiment [14], -3.58 (inactive); in experiment [16] it was 0.431 (inactive).

As to `COCCOC(=O)N1C(=O)[C@@]2(c3ccccc31)[C@H](C(=O)N1CCc3cc(OC)c(OC)cc3C1)[C@H]1C(=O)O[C@H](c3ccccc3)[C@H](c3ccccc3)N1[C@@H]2c1ccc(OCCO)cc1`, the composite z-score was 0.249 in experiment [1]; 0.977 in [2]; -0.279 in experiment [3]; 0.509 in [4]; 0.832 in [5]; 0.0602 in experiment [6]. Besides, the composite z-score in [7] is 1.21; in [9], 0.412; in experiment [10] it was -0.0085; in experiment [11], 1.51; in experiment [15] it was 2.27; in experiment [17] it was 0.103. Also, the composite z-score is 0.94 in [18], 0.995 in experiment [19] and -0.0309 in experiment [20]. For the same compound, the z-score in [8] is -1.98 (inactive); in experiment [12] it was 2.26 (inactive); in experiment [13], 0.476 (inactive); in experiment [14] it was 4.47 (inactive); in experiment [16], 1.68 (inactive).

With `C=CCC(OC(C)=O)[C@@H]1[C@@H](N(Cc2cc3ccccc3o2)C(=O)c2cccc3ccccc23)c2cc(OCCCO)ccc2N1C(=O)c1ccc(-c2ccccc2)cc1` (stereo not given in full), the composite z-score is 0.118 in [1]; -0.203 in experiment [2]; -0.108 in [3]; 0.0904 in experiment [4]; 0.0918 in experiment [5]; 0.142 in experiment [6]. Besides, the composite z-score in experiment [7] was -0.164; in experiment [9], 0.101; in experiment [10], -0.137; in [11], -0.101; in [15], 0.581; in experiment [17] it was -0.0674. In addition, the composite z-score is 0.293 in experiment [18], -0.527 in experiment [19] and 0.0969 in experiment [20]. Besides, the z-score is -0.408 (inactive) in experiment [8]; 0.109 (inactive) in experiment [12]; -0.847 (inactive) in experiment [13]; 0.0344 (inactive) in experiment [14]; 1.78 (inactive) in experiment [16].

With `C[N+](C)(C)CCCC[C@@H]1NC(=O)[C@H]2C[C@@H](C(=O)NCCCCCCNC(=O)CS)[C@@H](c3cccc(OCCO)c3)N2C1=O`, the composite z-score in [1] is 0.227; in [2], 0.0439; in experiment [3], -0.172; in [4], -0.83; in experiment [5] it was -1.34; in [6], -0.861. Moreover, the composite z-score in experiment [7] was 0.439; in [9], -0.948; in [10], -0.261; in experiment [11], -0.452; in experiment [15], 2.01; in [17], -0.0766. The values for the composite z-score in [18], in experiment [19] and in experiment [20] were -0.33, -0.837 and -0.268, respectively. Further, the z-score was 0.816 (inactive) in experiment [8]; -0.173 (inactive) in [12]; 0.532 (inactive) in experiment [13]; -0.0564 (inactive) in experiment [14]; 0.154 (inactive) in [16].

Turning to `O=C(NCCO)C1=C[C@H](Oc2ccccc2I)[C@@H](O)[C@H](N(Cc2ccco2)C(=O)Cc2ccccc2)C1`, the composite z-score in experiment [1] was 0.0391; in [2] it was 0.208; in [3] it was -0.112; in [4] it was 0.236; in [5], 0.299; in experiment [6], -0.352. Also, the composite z-score was -0.473 in experiment [7]; -0.0165 in experiment [9]; 0.12 in experiment [10]; -0.0355 in experiment [11]; -0.298 in [15]; -0.0279 in [17]. Moreover, the composite z-score in experiment [18] was 0.535; in [19], 0.271; in experiment [20], -0.0767. Also, the z-score in experiment [8] is 0.157 (inactive); in experiment [12], 0.528 (inactive); in experiment [13], 0.0689 (inactive); in [14], 0.279 (inactive); in experiment [16] it was -0.546 (inactive).
